# According to paper PMC7862700, “An all-to-all approach to the identification of sequence-specific readers for epigenetic DNA modifications on cytosine”:
# Legend:
# Assay in all cases: DAPPL (digital affinity profiling via proximity ligation, sequencing); 10 mM Tris-HCl pH 7.5, 50 mM NaCl, 1 mM DTT, 4% glycerol, room temperature, 30 min; GST-TFs on glutathione beads, 16-mer random dsDNA library, 0.1% formaldehyde crosslink after washing; high values mean tight binding
# [1] = molecular target: T1, FLI1 (Homo sapiens, UniProt Q01543 1-452); details: protein: recombinant; tags: N-terminal GST; dsDNA, one strand shown
# T1 sequence: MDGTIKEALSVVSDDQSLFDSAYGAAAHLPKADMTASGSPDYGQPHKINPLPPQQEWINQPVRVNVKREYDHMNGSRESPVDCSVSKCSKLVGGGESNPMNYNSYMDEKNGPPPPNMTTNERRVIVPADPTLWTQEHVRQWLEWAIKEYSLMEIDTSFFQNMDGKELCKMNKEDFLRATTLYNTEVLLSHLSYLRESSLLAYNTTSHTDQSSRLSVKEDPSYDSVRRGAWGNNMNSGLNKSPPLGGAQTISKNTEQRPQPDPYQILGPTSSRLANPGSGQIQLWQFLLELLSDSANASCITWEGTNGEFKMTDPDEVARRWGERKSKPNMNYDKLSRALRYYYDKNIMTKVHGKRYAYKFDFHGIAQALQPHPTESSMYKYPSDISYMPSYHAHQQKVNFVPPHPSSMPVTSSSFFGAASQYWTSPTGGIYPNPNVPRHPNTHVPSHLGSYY
# Procedure, shortened: (§1)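 Binding signal is defined as a hexamer's read frequency for one factor over its frequency for the tag-only sample. To obtain reads, GST-fused human transcription factors were expressed in yeast, captured on glutathione beads, barcoded with DNA and pooled with that sample. Pools met 200 nmole of a 16-mer random double-stranded DNA library in Tris/NaCl/DTT/glycerol buffer for 30 min at room temperature before washing, 0.1% formaldehyde crosslinking, proximity ligation (BsaI/T4 ligase, 1 h, 37 °C), PCR and Illumina NextSeq500 sequencing.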
# [2] = molecular target: T2, ELK1 (Homo sapiens, UniProt P19419 1-428); details: protein: recombinant; tags: N-terminal GST; dsDNA, one strand shown
# T2 sequence: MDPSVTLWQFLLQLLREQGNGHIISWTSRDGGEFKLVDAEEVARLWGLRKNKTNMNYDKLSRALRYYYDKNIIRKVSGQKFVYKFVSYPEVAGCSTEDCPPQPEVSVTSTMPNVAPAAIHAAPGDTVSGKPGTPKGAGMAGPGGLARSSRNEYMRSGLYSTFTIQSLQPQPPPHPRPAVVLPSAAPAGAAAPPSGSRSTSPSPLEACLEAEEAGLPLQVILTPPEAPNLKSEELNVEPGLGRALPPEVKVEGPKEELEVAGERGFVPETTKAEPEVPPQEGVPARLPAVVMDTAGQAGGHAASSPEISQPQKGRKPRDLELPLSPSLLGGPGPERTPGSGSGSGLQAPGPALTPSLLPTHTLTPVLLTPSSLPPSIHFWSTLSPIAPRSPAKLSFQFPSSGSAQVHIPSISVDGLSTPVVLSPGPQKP
# Procedure, shortened: as §1
# [3] = molecular target: T3, GABPA (Homo sapiens, UniProt Q06546 1-454); details: protein: recombinant; tags: N-terminal GST; dsDNA, one strand shown
# T3 sequence: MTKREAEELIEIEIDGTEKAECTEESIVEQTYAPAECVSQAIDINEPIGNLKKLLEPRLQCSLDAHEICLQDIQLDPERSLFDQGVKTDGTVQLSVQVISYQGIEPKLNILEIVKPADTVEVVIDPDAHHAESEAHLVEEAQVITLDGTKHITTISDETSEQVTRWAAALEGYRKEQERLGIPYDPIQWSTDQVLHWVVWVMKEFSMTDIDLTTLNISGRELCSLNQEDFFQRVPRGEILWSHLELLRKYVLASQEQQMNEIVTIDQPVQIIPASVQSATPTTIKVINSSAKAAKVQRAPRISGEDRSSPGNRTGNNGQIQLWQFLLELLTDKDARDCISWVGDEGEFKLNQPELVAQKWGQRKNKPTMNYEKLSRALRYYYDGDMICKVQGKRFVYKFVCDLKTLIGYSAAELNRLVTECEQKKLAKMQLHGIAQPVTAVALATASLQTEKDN
# Procedure, shortened: as §1
# [4] = molecular target: T4, ERG (Homo sapiens, UniProt P11308 1-479); details: protein: recombinant; tags: N-terminal GST; dsDNA, one strand shown
# T4 sequence: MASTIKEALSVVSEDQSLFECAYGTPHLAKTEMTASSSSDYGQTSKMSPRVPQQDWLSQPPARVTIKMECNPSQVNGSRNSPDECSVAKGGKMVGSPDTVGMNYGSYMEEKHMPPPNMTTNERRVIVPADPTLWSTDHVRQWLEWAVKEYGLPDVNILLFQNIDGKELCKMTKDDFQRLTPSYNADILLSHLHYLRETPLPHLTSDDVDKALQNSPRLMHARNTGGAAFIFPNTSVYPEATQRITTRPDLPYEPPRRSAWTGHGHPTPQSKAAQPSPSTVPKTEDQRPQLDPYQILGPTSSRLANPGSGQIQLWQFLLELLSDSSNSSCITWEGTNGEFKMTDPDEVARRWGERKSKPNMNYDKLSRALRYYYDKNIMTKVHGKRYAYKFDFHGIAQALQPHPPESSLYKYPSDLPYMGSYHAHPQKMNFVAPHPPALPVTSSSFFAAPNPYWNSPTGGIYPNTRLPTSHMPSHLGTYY
# Procedure, shortened: as §1
# [5] = molecular target: ELF1 (Homo sapiens, UniProt P32519 1-619); details: protein: recombinant; tags: N-terminal GST; dsDNA, one strand shown
# Chain of ELF1 (P32519 whole entry): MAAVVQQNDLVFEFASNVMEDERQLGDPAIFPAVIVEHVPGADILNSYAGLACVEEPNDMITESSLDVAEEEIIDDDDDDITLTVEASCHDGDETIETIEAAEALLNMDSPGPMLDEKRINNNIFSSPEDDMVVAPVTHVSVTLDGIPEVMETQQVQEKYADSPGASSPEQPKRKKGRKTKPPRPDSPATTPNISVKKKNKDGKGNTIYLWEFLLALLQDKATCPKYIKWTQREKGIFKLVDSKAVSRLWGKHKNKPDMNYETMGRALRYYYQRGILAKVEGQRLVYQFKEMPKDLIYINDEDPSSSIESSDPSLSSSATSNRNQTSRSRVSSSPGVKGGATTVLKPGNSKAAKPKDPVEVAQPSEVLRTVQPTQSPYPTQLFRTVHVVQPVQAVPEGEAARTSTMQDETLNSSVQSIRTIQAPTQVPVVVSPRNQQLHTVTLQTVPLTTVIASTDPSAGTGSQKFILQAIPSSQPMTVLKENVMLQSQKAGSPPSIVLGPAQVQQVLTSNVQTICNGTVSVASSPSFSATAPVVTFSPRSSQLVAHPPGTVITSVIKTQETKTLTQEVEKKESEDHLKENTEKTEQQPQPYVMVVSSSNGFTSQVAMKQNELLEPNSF
# Procedure, shortened: as §1
# [6] = molecular target: T5, EHF (Homo sapiens, UniProt Q9NZC4 1-300); details: protein: recombinant; tags: N-terminal GST; dsDNA, one strand shown
# T5 sequence: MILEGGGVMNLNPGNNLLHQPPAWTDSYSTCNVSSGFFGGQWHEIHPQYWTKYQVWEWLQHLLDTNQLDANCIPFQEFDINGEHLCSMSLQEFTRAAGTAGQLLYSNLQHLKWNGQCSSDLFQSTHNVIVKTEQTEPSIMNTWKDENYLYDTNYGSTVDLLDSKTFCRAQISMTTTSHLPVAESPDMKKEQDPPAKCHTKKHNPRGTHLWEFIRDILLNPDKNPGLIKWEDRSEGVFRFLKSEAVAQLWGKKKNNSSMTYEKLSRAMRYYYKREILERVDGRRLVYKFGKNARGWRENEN
# Procedure, shortened: as §1
# [7] = molecular target: SPI1 (Homo sapiens, UniProt P17947 1-270); details: protein: recombinant; tags: N-terminal GST; dsDNA, one strand shown
# Procedure, shortened: as §1
# [8] = molecular target: SPIB (Homo sapiens, UniProt Q01892 1-262); details: protein: recombinant; tags: N-terminal GST; dsDNA, one strand shown
# Chain of SPIB (Q01892 whole entry): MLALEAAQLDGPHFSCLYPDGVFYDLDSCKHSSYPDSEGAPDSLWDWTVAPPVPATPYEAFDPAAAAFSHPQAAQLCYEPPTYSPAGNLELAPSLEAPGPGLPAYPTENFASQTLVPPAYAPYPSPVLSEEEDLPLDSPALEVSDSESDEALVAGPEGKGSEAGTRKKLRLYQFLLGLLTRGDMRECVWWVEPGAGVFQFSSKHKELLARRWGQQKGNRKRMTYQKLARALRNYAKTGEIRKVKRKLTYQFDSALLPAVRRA
# Procedure, shortened: as §1
# [9] = molecular target: T6, ELK3 (Homo sapiens, UniProt P41970 1-407); details: protein: recombinant; tags: N-terminal GST; dsDNA, one strand shown
# T6 sequence: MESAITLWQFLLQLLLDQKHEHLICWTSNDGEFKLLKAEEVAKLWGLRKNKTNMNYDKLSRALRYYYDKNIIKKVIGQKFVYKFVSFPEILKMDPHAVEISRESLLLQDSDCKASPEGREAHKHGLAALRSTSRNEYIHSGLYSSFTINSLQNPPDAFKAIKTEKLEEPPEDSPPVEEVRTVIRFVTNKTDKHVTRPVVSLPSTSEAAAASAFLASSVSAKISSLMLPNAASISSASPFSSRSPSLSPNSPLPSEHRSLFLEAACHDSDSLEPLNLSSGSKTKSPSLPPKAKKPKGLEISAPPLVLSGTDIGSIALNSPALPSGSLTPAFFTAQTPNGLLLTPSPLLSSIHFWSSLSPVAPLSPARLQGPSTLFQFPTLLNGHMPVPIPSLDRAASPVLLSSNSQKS
# Procedure, shortened: as §1
# [10] = molecular target: T7, FEV (Homo sapiens, UniProt Q99581 1-238); details: protein: recombinant; tags: N-terminal GST; dsDNA, one strand shown
# T7 sequence: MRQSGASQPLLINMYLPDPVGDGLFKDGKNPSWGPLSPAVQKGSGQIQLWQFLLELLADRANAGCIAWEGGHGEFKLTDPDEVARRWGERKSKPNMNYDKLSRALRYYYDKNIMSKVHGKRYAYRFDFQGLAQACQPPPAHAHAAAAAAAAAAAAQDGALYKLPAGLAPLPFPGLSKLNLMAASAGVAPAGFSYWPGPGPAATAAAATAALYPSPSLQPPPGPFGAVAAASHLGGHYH
# Procedure, shortened: as §1
# [11] = molecular target: ETV5 (Homo sapiens, UniProt P41161 1-510); details: protein: recombinant; tags: N-terminal GST; dsDNA, one strand shown
# Chain of ETV5 (P41161 whole entry): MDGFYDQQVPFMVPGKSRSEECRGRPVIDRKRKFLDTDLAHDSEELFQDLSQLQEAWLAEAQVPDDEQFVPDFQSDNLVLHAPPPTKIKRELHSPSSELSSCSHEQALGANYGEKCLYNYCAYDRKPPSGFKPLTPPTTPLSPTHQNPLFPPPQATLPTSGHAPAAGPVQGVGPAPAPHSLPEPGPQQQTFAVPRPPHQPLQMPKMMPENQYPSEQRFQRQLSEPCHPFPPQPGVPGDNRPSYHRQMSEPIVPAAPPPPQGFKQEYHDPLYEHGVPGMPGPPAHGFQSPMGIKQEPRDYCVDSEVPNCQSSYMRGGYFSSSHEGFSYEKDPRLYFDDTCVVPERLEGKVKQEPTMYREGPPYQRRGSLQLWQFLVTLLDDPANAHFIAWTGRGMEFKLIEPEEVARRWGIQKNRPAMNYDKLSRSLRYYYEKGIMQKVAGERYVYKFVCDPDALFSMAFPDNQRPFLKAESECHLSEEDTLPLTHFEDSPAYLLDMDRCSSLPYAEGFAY
# Procedure, shortened: as §1
# [12] = molecular target: HSF1 (Homo sapiens, UniProt Q00613 1-529); details: protein: recombinant; tags: N-terminal GST; chain copies: 3; dsDNA, one strand shown
# Chain of HSF1 (Q00613 whole entry): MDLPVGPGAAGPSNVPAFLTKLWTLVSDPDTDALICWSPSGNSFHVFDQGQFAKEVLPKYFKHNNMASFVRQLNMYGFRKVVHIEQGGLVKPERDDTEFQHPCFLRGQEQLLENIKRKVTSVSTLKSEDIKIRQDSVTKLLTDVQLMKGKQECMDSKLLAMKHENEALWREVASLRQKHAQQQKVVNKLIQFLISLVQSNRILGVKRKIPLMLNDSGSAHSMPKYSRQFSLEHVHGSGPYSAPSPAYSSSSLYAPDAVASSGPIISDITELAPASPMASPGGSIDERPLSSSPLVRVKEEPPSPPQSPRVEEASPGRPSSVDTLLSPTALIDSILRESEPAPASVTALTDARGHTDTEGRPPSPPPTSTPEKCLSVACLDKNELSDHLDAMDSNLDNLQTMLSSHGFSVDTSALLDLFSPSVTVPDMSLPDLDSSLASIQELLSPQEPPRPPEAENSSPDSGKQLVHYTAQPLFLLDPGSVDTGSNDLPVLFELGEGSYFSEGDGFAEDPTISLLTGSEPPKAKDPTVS
# Procedure, shortened: as §1
# [13] = molecular target: T8, SPIC (Homo sapiens, UniProt Q8N5J4 1-248); details: protein: recombinant; tags: N-terminal GST; dsDNA, one strand shown
# T8 sequence: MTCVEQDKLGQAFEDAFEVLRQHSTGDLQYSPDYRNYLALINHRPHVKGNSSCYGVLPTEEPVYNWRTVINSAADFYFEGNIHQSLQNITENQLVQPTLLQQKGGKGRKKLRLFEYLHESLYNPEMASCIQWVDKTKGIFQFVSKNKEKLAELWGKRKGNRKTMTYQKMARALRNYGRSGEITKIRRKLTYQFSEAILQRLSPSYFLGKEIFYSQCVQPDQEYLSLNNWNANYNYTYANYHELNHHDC
# Procedure, shortened: as §1
# [14] = molecular target: ELF4 (Homo sapiens, UniProt Q99607 1-663); details: protein: recombinant; tags: N-terminal GST; dsDNA, one strand shown
# Chain of ELF4 (Q99607 whole entry): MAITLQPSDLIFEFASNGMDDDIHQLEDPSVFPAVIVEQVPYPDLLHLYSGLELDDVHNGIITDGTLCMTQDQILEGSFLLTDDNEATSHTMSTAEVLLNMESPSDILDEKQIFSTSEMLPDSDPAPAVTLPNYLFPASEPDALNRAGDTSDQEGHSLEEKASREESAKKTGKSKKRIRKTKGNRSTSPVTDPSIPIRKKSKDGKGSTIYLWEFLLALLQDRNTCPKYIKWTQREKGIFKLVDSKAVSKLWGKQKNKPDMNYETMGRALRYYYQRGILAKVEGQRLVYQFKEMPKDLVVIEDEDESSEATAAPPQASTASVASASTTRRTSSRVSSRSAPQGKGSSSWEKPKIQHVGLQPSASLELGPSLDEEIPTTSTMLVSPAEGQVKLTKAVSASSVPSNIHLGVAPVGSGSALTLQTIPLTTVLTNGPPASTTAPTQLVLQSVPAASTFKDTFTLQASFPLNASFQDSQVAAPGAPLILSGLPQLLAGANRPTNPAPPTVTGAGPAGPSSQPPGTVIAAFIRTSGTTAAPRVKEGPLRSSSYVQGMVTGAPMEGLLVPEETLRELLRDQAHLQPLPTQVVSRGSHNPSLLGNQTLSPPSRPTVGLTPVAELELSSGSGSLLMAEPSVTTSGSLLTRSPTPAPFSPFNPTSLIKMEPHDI
# Procedure, shortened: as §1
# [15] = molecular target: T9, ELK4 (Homo sapiens, UniProt P28324-2 1-405); details: protein: recombinant; tags: N-terminal GST; dsDNA, one strand shown
# T9 sequence: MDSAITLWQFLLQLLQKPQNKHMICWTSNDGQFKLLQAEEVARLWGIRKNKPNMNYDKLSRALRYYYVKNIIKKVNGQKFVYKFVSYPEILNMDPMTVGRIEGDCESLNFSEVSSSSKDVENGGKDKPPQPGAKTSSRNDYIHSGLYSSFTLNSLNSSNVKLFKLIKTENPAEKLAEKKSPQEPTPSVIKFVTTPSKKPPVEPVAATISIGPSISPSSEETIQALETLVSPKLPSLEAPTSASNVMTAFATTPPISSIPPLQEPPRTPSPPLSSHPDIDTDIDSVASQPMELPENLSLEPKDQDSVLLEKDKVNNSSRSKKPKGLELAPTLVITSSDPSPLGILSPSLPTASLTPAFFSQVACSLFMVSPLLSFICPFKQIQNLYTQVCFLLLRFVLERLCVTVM
# Procedure, shortened: as §1
# [16] = molecular target: T10, ELF3 (Homo sapiens, UniProt P78545 1-371); details: protein: recombinant; tags: N-terminal GST; dsDNA, one strand shown
# T10 sequence: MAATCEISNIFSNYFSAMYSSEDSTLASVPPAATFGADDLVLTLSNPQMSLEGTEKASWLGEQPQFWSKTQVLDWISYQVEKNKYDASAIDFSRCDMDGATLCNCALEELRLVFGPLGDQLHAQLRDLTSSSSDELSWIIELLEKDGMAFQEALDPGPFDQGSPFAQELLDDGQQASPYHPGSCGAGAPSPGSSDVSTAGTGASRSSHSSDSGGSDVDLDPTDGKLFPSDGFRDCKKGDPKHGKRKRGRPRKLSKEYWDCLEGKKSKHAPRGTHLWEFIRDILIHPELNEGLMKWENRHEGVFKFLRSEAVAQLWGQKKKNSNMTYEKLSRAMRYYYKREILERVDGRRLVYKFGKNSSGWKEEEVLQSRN
# Procedure, shortened: as §1
# [17] = molecular target: CRX (Homo sapiens, UniProt O43186 1-299); details: protein: recombinant; tags: N-terminal GST; dsDNA, one strand shown
# Chain of CRX (O43186 whole entry): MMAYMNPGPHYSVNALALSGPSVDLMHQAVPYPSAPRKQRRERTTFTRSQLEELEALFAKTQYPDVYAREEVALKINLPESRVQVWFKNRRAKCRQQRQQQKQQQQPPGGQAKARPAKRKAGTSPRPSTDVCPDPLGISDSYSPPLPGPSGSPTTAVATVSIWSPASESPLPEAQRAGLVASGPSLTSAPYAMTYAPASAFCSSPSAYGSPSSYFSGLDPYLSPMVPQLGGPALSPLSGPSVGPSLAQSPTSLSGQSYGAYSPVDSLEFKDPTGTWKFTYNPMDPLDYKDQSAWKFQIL
# Procedure, shortened: as §1
# [18] = molecular target: ETV1 (Homo sapiens, UniProt P50549 1-477); details: protein: recombinant; tags: N-terminal GST; dsDNA, one strand shown
# Chain of ETV1 (P50549 whole entry): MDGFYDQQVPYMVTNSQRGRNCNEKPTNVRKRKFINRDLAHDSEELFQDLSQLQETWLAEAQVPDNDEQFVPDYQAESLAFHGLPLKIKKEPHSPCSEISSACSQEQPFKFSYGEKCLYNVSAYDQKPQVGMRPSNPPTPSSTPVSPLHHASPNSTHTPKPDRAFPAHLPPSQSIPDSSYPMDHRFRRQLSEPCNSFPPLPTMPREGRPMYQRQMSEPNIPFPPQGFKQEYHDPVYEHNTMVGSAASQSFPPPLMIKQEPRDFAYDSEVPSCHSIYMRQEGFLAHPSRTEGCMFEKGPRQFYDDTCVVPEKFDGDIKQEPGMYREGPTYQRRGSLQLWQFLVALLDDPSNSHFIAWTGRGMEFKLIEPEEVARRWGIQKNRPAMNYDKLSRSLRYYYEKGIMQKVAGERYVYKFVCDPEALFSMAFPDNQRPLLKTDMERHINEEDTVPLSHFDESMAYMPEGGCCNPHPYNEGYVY
# Procedure, shortened: as §1
sequence,measurement,setting,value
CGAACT,binding signal,[1],"1.16 fold enrichment (6-mer frequency, TF over GST control)"
same,binding signal,[2],"1.17 fold enrichment (6-mer frequency, TF over GST control)"
same,binding signal,[3],"1.24 fold enrichment (6-mer frequency, TF over GST control)"
same,binding signal,[4],"1.06 fold enrichment (6-mer frequency, TF over GST control)"
same,binding signal,[5],"1.24 fold enrichment (6-mer frequency, TF over GST control)"
same,binding signal,[6],"1.17 fold enrichment (6-mer frequency, TF over GST control)"
same,binding signal,[7],"1.16 fold enrichment (6-mer frequency, TF over GST control)"
same,binding signal,[8],"1.03 fold enrichment (6-mer frequency, TF over GST control)"
same,binding signal,[9],"1.13 fold enrichment (6-mer frequency, TF over GST control)"
same,binding signal,[10],"1.16 fold enrichment (6-mer frequency, TF over GST control)"
same,binding signal,[11],"1.19 fold enrichment (6-mer frequency, TF over GST control)"
same,binding signal,[12],"1.48 fold enrichment (6-mer frequency, TF over GST control)"
same,binding signal,[13],"1.01 fold enrichment (6-mer frequency, TF over GST control)"
same,binding signal,[14],"1.12 fold enrichment (6-mer frequency, TF over GST control)"
same,binding signal,[15],"1.15 fold enrichment (6-mer frequency, TF over GST control)"
same,binding signal,[16],"1.02 fold enrichment (6-mer frequency, TF over GST control)"
same,binding signal,[17],"1.05 fold enrichment (6-mer frequency, TF over GST control)"
same,binding signal,[18],"1.1 fold enrichment (6-mer frequency, TF over GST control)"
